{"source": "PubChem BioAssay AID1259416", "about": "(Broad Institute, 2018)", "note": "Values joined by “and” are separate entries in the source; they are usually repeats but may differ in a detail not shown here. Equal entries are not always repeated. About 2,600 (3.8%) of roughly 69,000 compounds were called active. Rule as the data show it: active = activity change below about -70% (passing the limit was not always enough); inconclusive = no clear call, values can overlap the other calls. The sample as a whole holds a higher share of actives than the screen did."}
{"assay": "inhibitors of Toxoplasma growth in IFN-γ-primed hosts – cell-based, primary screen (AID 1259416);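 also: host cells are HeLa cells infected with Toxoplasma gondii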", "settings": "Toxoplasma gondii growth in IFN-gamma-treated host cells; active compounds read low; concentration not given here"}
{"molecule": "Clc1ccc(C(Cn2ccnc2)OCc2ccsc2Cl)c(Cl)c1", "note": "(configuration not stated)", "activity change, negative = inhibition": "-59.6% (inactive) and 3.6% (inactive)"}
{"molecule": "Cn1nc(C(=O)O)c2ccccc2c1=O", "activity change, negative = inhibition": "58.7% (inactive)"}
{"molecule": "COc1cccc(CNC(=O)Nc2ccc(-c3nc(-c4cc(C)ccc4C)co3)cc2)c1", "activity change, negative = inhibition": "-13% (inactive)"}
{"molecule": "COc1ccc(-c2nc3c(s2)CN(S(=O)(=O)c2ccc(C)cc2C)CC3)cc1OC", "activity change, negative = inhibition": "-101% (active)"}
{"molecule": "CCOC(=O)c1nc(N2CCN(Cc3ccc4c(c3)OCO4)CC2)c2ccccc2n1", "activity change, negative = inhibition": "42.4% (inactive)"}
{"molecule": "COc1ccccc1CCC(=O)N1CCC2(CC1)Nc1cccnc1NC2=NC(C)(C)C", "activity change, negative = inhibition": "74.7% (inactive)"}
{"molecule": "Cc1ccc(NC(=O)CN2C(=O)CCc3cc(S(=O)(=O)N4CCCCC4C)ccc32)cc1N(C)C", "note": "(configuration not stated)", "activity change, negative = inhibition": "-103% (active)"}
{"molecule": "COCCC(=O)c1cc2c(s1)CCN2c1ccc(C)nn1", "activity change, negative = inhibition": "59.6% (inactive)"}
{"molecule": "CN(C)C1CCN(C(=O)c2ccnn2-c2ccc3ccc(-c4ccccc4)cn23)CC1", "activity change, negative = inhibition": "-101% (active)"}
{"molecule": "O=C(NCc1cccc(Br)c1)c1nc(Nc2ccc(F)cc2)c2ccccc2n1", "activity change, negative = inhibition": "-65.9% (inactive)"}
{"molecule": "Cc1ncc(C(=O)O)c(-c2ccccc2)n1", "activity change, negative = inhibition": "0.375% (inactive)"}
{"molecule": "Cc1cccc(C2c3[nH]c4ccccc4c3CCN2C(=O)c2ccccc2C)c1", "note": "(configuration not stated)", "activity change, negative = inhibition": "-84.7% (active)"}
{"molecule": "O=C(Nc1ccc(F)cc1F)N1CCCN(CCOc2ccccc2)CC1", "activity change, negative = inhibition": "8.95% (inactive)"}
{"molecule": "CC(C)c1cc(C(=O)NCCCc2nc3ccccc3n2C)n(C)n1", "activity change, negative = inhibition": "-0.0637% (inactive)"}
{"molecule": "Cn1cc(C(CNC(=O)Nc2cccc(F)c2)c2cccnc2)c2ccccc21", "note": "(configuration not stated)", "activity change, negative = inhibition": "27% (inactive)"}
{"molecule": "CCc1ccc(-n2cc3c(=O)n(C)c(=O)n(C)c3c2)cc1", "activity change, negative = inhibition": "-61.6% (inactive)"}
{"molecule": "COc1cc2c(cc1CNC(=O)c1cc3n(n1)CCCN(C)C3)CCC2", "activity change, negative = inhibition": "5.16% (inactive)"}
{"molecule": "Cc1csc(CCCNc2cc(N(C)C)ncn2)n1", "activity change, negative = inhibition": "-14.5% (inactive)"}
{"molecule": "CN(C)C(=O)NC[C@H]1CCC[C@]2(CCN(Cc3nccs3)C2)O1", "activity change, negative = inhibition": "-40.2% (inactive)"}
{"molecule": "O=C(NCc1ccc(F)cc1)c1c(O)c2cccnc2n(-c2cccc(F)c2)c1=O", "activity change, negative = inhibition": "-108% (active)"}
{"molecule": "Cc1nn(Cc2nc(-c3ccc(NC(=O)C4CCCO4)cc3)oc2C)c(C)c1C", "note": "(configuration not stated)", "activity change, negative = inhibition": "33.9% (inactive)"}
{"molecule": "COc1cc(CN(C)Cc2ncccc2C)cc(OC)c1", "activity change, negative = inhibition": "-4.74% (inactive)"}
{"molecule": "CN(Cc1nc(-c2ccncc2)no1)C(=O)c1cc2ccccc2s1", "activity change, negative = inhibition": "-2.68% (inactive)"}
{"molecule": "CCCCN(Cc1ccccc1)C(=O)c1cc2cccnc2n(Cc2ccc(Cl)cc2)c1=O", "activity change, negative = inhibition": "28.6% (inactive)"}
{"molecule": "CC(C)CN1CCC2(C=C(C(=O)N(C)C)c3ccccc32)CC1", "activity change, negative = inhibition": "-81.7% (active)"}
{"molecule": "Cc1cccc(Cl)c1NC(=O)N1CCN(CC(C)C)C(=O)C1C", "note": "(configuration not stated)", "activity change, negative = inhibition": "-2.03% (inactive)"}
{"molecule": "CCCNS(=O)(=O)c1ccc(CCC(=O)N2CCCC2)cc1", "activity change, negative = inhibition": "-8.43% (inactive)"}
{"molecule": "CC[C@]1(O)C[C@@H]2CN(CCc3c([nH]c4ccccc34)[C@@](C(=O)OC)(c3cc4c(cc3OC)N(C)[C@H]3[C@@](O)(C(=O)OC)[C@H](OC(C)=O)[C@]5(CC)C=CCN6CC[C@]43[C@@H]65)C2)C1", "activity change, negative = inhibition": "-97.6% (active)"}
{"molecule": "COc1ccccc1CNC(=O)c1c(O)c2cccnc2n(-c2ccccc2)c1=O", "activity change, negative = inhibition": "-37.8% (inactive)"}
{"molecule": "CC(C)(C)CN1CC2CN(C(=O)Nc3ccccc3)CC21", "note": "(configuration not stated)", "activity change, negative = inhibition": "-37.8% (inactive)"}
{"molecule": "Cc1ccc(Nc2nc(-c3nnc(-c4cccc(C)c4)o3)nc3ccccc23)cc1", "activity change, negative = inhibition": "96.2% (inactive)"}
{"molecule": "Cn1c(=O)c2nc(-c3ccc(I)cc3)oc2c2ccccc21", "activity change, negative = inhibition": "-20.4% (inactive)"}
{"molecule": "O=C1c2ccc(Nc3ccc(F)cc3F)cc2CCc2ccc(OC[C@H](O)CO)cc21", "activity change, negative = inhibition": "-74% (active)"}
{"molecule": "CCC(NC(=O)CCNC(=O)c1ccccc1F)c1cccs1", "note": "(configuration not stated)", "activity change, negative = inhibition": "98.8% (inactive)"}
{"molecule": "COc1ccc2cc(-c3ccccc3NC(=O)CN)ccc2c1", "activity change, negative = inhibition": "70.1% (inactive)"}
{"molecule": "CCOc1cccc(CC(=O)N2CCc3c([nH]c4ccccc34)C2c2ccc(F)cc2)c1OCC", "note": "(configuration not stated)", "activity change, negative = inhibition": "-74.9% (active)"}
{"molecule": "FC(F)(F)c1cccc2c(N3CCN(C4CCOCC4)CC3)ccnc12", "activity change, negative = inhibition": "-46.1% (inactive)"}
{"molecule": "COc1ccc(NS(=O)(=O)c2ccc(NC(=S)NC(=O)c3cccs3)cc2)nn1", "activity change, negative = inhibition": "1.98% (inactive)"}
{"molecule": "c1cnc2c(-c3cc(N4CCOCC4)ncn3)cccc2c1", "activity change, negative = inhibition": "12.9% (inactive)"}
{"molecule": "O=C(NCCc1nnc2n1CCNCC2)C1(c2ccccc2)CC12CCCC2", "note": "(configuration not stated)", "activity change, negative = inhibition": "-3.83% (inactive)"}
{"molecule": "N#Cc1ccc(-c2ccc([C@@H]3[C@H]4CNC[C@@H]3N4Cc3ccc4c(c3)OCO4)cc2)cc1", "activity change, negative = inhibition": "-70.6% (active)"}
{"molecule": "CSc1nnc(SC)n1CCNC(=O)Nc1cccc(Cl)c1", "activity change, negative = inhibition": "-80.6% (active)"}
{"molecule": "Cc1cc(C)c2c(n1)sc1c(=O)n(C)cnc12", "activity change, negative = inhibition": "-4.83% (inactive)"}
{"molecule": "C[C@@H]1CCCCO[C@@H](CN(C)Cc2ccncc2)[C@H](C)CN([C@H](C)CO)C(=O)c2cc(NC(=O)Cc3ccccc3)ccc2O1", "activity change, negative = inhibition": "318% (inactive)"}
{"molecule": "O=C(COC(=O)c1ccc(Cl)nc1)NCc1ccc2c(c1)OCO2", "activity change, negative = inhibition": "8.52% (inactive)"}
{"molecule": "CCc1cnc(N2[C@H](C#N)[C@H](c3ccccc3-c3ccccc3C)[C@H]2CO)s1", "activity change, negative = inhibition": "18.5% (inactive)"}
{"molecule": "COc1ccc(-c2noc(-c3c(O)c4ccccc4n(C)c3=O)n2)cc1F", "activity change, negative = inhibition": "31.1% (inactive)"}
{"molecule": "CC(C)n1cnc(-c2cc(C(=O)N3CCC(N(C)C)CC3)c3ccccn23)c1", "activity change, negative = inhibition": "-48.2% (inactive)"}
{"molecule": "Cc1ccc(Cl)cc1NC(=O)c1nnn(Cc2nc(-c3cccc(Cl)c3)oc2C)c1C", "activity change, negative = inhibition": "55.8% (inactive)"}
{"molecule": "Cc1c(CN(C)C(=O)COc2cccnc2)[nH]c2ccccc12", "activity change, negative = inhibition": "66.9% (inactive)"}
{"molecule": "COc1cc(-c2nc(CN3[C@@H]4CC[C@H]3CNC(=O)C4)c(C)o2)cc2c1OCO2", "activity change, negative = inhibition": "-3.36% (inactive)"}
{"molecule": "CNC(=O)c1ccccc1Nc1nc(Nc2ccc(N3CCOCC3)cc2OC)ncc1Cl", "activity change, negative = inhibition": "-72.7% (active)"}
{"molecule": "COc1c(C)c2c(c(O)c1C/C=C(\\C)CCC(=O)O)C(=O)OC2", "activity change, negative = inhibition": "-91.9% (active)"}
{"molecule": "Cc1cccn2cc(C(=O)NC[C@@H]3CCNC[C@H]3O)nc12", "activity change, negative = inhibition": "-3.48% (inactive)"}
{"molecule": "COc1ccc(OC)c(NC(=O)Cn2c(=O)cc(C(=O)N3CCCCC3)c3ccccc32)c1", "activity change, negative = inhibition": "5.37% (inactive)"}
{"molecule": "COCCN1CC2(CCOCC2)c2cc(NC(=O)C3CCC3)ccc21", "activity change, negative = inhibition": "-48.6% (inactive)"}
{"molecule": "Cc1ccc(C(=O)N2CCC3(CC2)CCN(c2cnn(C)c2)C3=O)cc1", "activity change, negative = inhibition": "19.8% (inactive)"}
